HTT ATP protect – protects HTT-Q103 PC12 cells, measured by ATP; 230,000 tested, 0.14% active; Potency, µM (top dose mostly 56.4 µM), hits mostly activators; PC12 HTT-Q103 induced, cytoprotection, ATP luminescence, 40 h; AID 1471; note: nearly all actives have a fitted effect of over 45% in size
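Compounds were screened for protection of PC12 cells against cell death after tebufenozide induction (100 nM final) of mutant Huntingtin exon 1 (Q103) fused to GFP.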
HttQ103 aggreg – mutant huntingtin aggregation inhibition; PC12 HttQ103-GFP aggregates, Acumen cytometry, 40 h; Potency, µM (top dose mostly 46.1 µM), most hits filed as inhibitors; 220,000 tested, 1.1% active; note: nearly all actives have a fitted effect of over 60% in size
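Compounds (qHTS titration) were added to PC12 cells expressing an ecdysone-driven HTT exon 1 Q103–GFP fusion after induction with 100 nM tebufenozide. Aggregate formation was measured as GFP objects in cell lysates.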
ALDH1A1 inh – ALDH1A1 (human) enzyme inhibition; P00352; Purified ALDH1A1, NADH fluorescence, propionaldehyde substrate; 220,000 tested, 7.3% active; Potency, µM (series often up to 75.3 µM), actives largely listed as inhibitors; AID 1030; active = well fitted inhibition curve with a large enough effect, not every such curve was filed as active; inconclusive = small, poorly fitted or top-dose-only effect, or another doubt; inactive = no such curve, though single readings can be large or run the other way
Target sequence (P00352 whole entry, looked up): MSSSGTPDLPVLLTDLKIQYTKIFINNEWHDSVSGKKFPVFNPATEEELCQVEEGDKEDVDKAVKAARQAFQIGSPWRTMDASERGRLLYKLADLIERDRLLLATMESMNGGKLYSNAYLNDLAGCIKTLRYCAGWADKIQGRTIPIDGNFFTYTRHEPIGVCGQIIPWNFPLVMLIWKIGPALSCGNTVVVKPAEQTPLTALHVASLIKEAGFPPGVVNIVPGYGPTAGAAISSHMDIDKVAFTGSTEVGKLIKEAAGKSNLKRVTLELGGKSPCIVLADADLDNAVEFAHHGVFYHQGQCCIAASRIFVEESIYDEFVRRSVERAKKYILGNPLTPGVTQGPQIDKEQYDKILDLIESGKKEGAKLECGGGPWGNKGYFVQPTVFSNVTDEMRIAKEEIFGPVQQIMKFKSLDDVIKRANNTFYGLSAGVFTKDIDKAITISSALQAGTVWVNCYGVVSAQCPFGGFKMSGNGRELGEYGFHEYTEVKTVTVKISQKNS
HPGD block – inhibitors of human 15-hydroxyprostaglandin dehydrogenase (HPGD). purified HPGD, NADH fluorescence kinetic, PGE2 substrate. Potency, µM, most hits filed as inhibitors. 150,000 tested, 4.3% active; active = well fitted inhibition curve with a large enough effect, not every such curve was filed as active; inconclusive = small, poorly fitted or top-dose-only effect, or another doubt; inactive = no such curve, though single readings can be large or run the other way
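20 nM HPGD preincubated 15 min at room temperature with compound in 50 mM Tris-HCl pH 8, 0.01% Tween 20. Started with 1 mM NAD+ and 30 uM prostaglandin E2; NADH fluorescence (360/450 nm) read 5 times over 30-s intervals, last minus first.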
IMPase Li cell – IMPase inhibition in cells with lithium potentiation. CHO-M1 cells, IP1 TR-FRET (IP-One), carbachol + lithium. 210,000 tested, 0.35% active. Potency, µM (highest dose often 59.4 µM), hits mostly inhibitors. AID 1457;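 note: IP1 builds up when IMPase is blocked and the TR-FRET signal falls; nearly all actives have a fitted effect of over 50% in size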
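CHO cells stably expressing M1 receptor (2000/well) were cultured 16–30 h, then exposed to compounds with a small lithium addition for 30 min at 37C. IP1 was measured by TR-FRET competition; AC50 from Hill fits.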
IMPase cell inh – cell-permeable inhibitors of inositol monophosphatase (IMPase); 120,000 tested, under 10 active; inhibition (IP1 accumulation), % at 46.1 µM; CHO-M1 cells, IP1 accumulation, HTRF TR-FRET ratio; active = well fitted curve in the direction sought with a large enough effect in the signal ratio, not every such curve was filed as active; inconclusive = small, poorly fitted or top-dose-only effect, or a change in a side signal; inactive = no such curve, though single readings can be large or run the other way; the % refers to the signal ratio;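 note: cells stimulated with carbachol in lithium chloride buffer; higher means more IMPase inhibition seen as more IP1 and lower FRET ratio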
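Elevated IP1 in lysates lowers TR-FRET signal (665/620 ratio and 620 channel reported). Cells were CHO-M1, given carbachol (50 uM as added) plus 50mM LiCl, pH 7.4, 30 min, 37C; compounds titrated up to 46 uM; AC50 by Hill equation.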
A number is an active result; n = inactive; u = inconclusive; x = not tested or not shown; [ ] = remark or other dose. This is a sample that favours compounds with a hit; in the whole collection about 9.4% have one here. Unless noted, calls come from the whole dose curve; as a rule, active = well fitted curve in the direction sought with a large enough effect; inconclusive = small, poorly fitted or top-dose-only effect, or another doubt; inactive = no such curve, though single readings can be large; an effect the other way counts as inactive or inconclusive.

SMILES	HTT ATP protect	HttQ103 aggreg	ALDH1A1 inh	HPGD block	IMPase Li cell	IMPase cell inh
S=c1[nH]nc(-c2ccc(Br)cc2)n1-c1ccc2c(c1)OCCO2	n[10 µM]	n[9.22 µM]	x	x	x	x
COc1ccc(-n2c(=S)[nH]c3cc(C(=O)NCCCN4CCCC4=O)ccc3c2=O)c(OC)c1	n	n	14µM	n	n	n
CS(=O)(=O)c1cccc(C(=O)NCc2ccccc2)c1	n[10 µM]	n	u	n	n	n
COc1ccc(-n2nc3cc(C)c(NC(=O)c4ccc(-c5ccc(Br)cc5)o4)cc3n2)cc1	x	x	x	x	x	n
Nc1nnc(CSCc2ccc(F)cc2)s1	n[10 µM]	n	10µM	22µM	n	n
CN(C)c1ccc(C=Nc2cnn(C)c2C(N)=O)cc1	n	n	3.5µM	n	n	n
Cc1cccc(NC(=O)c2ccccc2Br)n1	n	n	u	25.1µM	n	n
Cc1cc(C)c(S(=O)(=O)Nc2ccc(C(=O)O)c(O)c2)cc1C	x	x	u	n	x	x
Cc1c(Cl)cccc1NC(=S)Nn1cnnc1	u	n	12.6µM	x	n	x
COc1cc(C(c2c(C)[nH][nH]c2=O)c2c(C)[nH][nH]c2=O)ccc1OS(=O)(=O)c1ccc(C)cc1	n	n	n	n	n	n
Cc1[nH]c2ccccc2c1/C=C/C(=O)c1ccncc1	4µM	n[9.22 µM]	x	x	x	x
N#CC1=C(SCC(N)=O)NC(=O)CC1c1cccc2ccccc12 (centres undefined)	n	x	x	x	x	x
Clc1ccc(-c2csc(=Nc3cccnc3)n2CCCn2ccnc2)cc1Cl	n[10 µM]	11µM	n	n	n	x
CC[n+]1c(/C=C/c2c[nH]c3ccccc23)ccc2cc(C)ccc21	n	8.91µM	n	x	n	x
OC[C@@H]1O[C@@H](n2cnc3c(NCCc4ccccc4)ncnc32)[C@@H](O)[C@H]1O	n[1.9 µM]	x	x	x	x	x
CCOc1ccc(C2C(C(=O)c3ccco3)=C(O)C(=O)N2Cc2cccnc2)cc1OC (centres undefined)	n	n	25µM	n	11µM	n
CC1CCCN(c2ccc(C(=O)OCn3nnc4ccccc4c3=O)cc2[N+](=O)[O-])C1 (centres undefined)	n[10 µM]	n	n	16µM	n	n
CCC(C)Sc1nc2c(c(=O)[nH]c(=O)n2C)n1Cc1ccccc1Cl (centres undefined)	n	u	1.3µM	n	n	n
O=C(NCc1ccco1)C1(S(=O)(=O)c2ccc(Cl)cc2)CC1	n	n	18µM	n	n	n
COc1cccc(CNc2ccc(N3CCCCC3)cc2)c1OC	n	u	4µM	n	n	n
Cn1c([N+](=O)[O-])cnc1CN1CCN(CCO)CC1	n[10 µM]	x	n[13.5 µM]	n	n	x
O=c1[nH]c2ccc(S(=O)(=O)N3CCC(Cc4ccccc4)CC3)cc2o1	n	n	n	x	x	u
CC(C)c1nc(SCC(=O)N2CCCC2)c2ccccc2n1	n	u	3.16µM	n	n	n
CC(C)c1ccc(N(C(=O)c2csnn2)C(C(=O)NC(C)(C)C)c2ccncc2)cc1 (centres undefined)	n	n	2.2µM	n	n	n
Cc1ccc(CN2C(=O)N/C(=C\c3ccc(N4CCOCC4)cc3)C2=O)cc1	n[10 µM]	n	n	n	n	x
SMILES	HTT ATP protect	HttQ103 aggreg	ALDH1A1 inh	HPGD block	IMPase Li cell	IMPase cell inh
CC1CCc2c(sc3nc(SCc4nc(-c5ccccc5)no4)n(C)c(=O)c23)C1 (centres undefined)	n	x	x	x	x	x
O=C(c1cccc([N+](=O)[O-])c1)N1CCCC(C(=O)N2CCCCC2)C1 (centres undefined)	n[10 µM]	n[9.22 µM]	x	x	x	x
COC(=O)C1=C(N)Oc2cc(C)[nH]c(=O)c2C1c1ccccc1OC (centres undefined)	n[10 µM]	n[9.22 µM]	x	x	x	x
O=C(N=c1ccn(-c2nc3ccccc3nc2NS(=O)(=O)c2ccc(Cl)cc2)cc1)c1cccs1	n[10 µM]	n[9.22 µM]	x	x	x	x
C=CCOC(=O)C1=C[C@@H](c2ccc(Br)cc2)C[C@@H](OCc2ccc(CO)cc2)O1	n[10 µM]	n[9.22 µM]	18µM	x	n	x
CCOCCCn1c(C)nc2c(c1=O)c1nc3ccccc3nc1n2-c1ccc(C)cc1	n	n	n	n	n	n
CCOC(=O)c1sc2ncn(C(C)C(=O)OCC)c(=O)c2c1C (centres undefined)	n[10 µM]	n	n	n	n	n
c1ccc2[nH]ccc2c1	n	n	x	x	x	x
COC(=O)c1cccc(-n2c(CCC(=O)O)ccc2-c2cccs2)c1	n[10 µM]	n[9.22 µM]	4µM	x	x	x

Screening results: PubChem BioAssay, National Center for Advancing Translational Sciences (NCATS)
